Reference: the supplement of paper PMC6555819

The sequences below were run on VDR:RXRa (NR concentration 270 nM, RXRa partner concentration 90 nM) (assay: PBM binding z-score (relative to random genomic background probes); higher = stronger binding; sequences stand for … in GC…GCGATTGACAGCGTAGAATGAAGG).
Procedure: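 Protein-binding microarray (Agilent 4x180K custom design, double-stranded 60-nt probes: 5' GC cap, 34-nt variable region, 24-nt constant primer region; full probe sequence given). Purified or IVT nuclear receptor:RXRα heterodimers (3:1 NR:RXRα, mostly 270:90 nM) or homodimers were incubated for 1 h in PBS with 2% milk and no ligand, then detected with Alexa488 antibodies. Fluorescence from o1-orientation probes (~5 replicates averaged) was converted to z-scores against 500 random hg19 background probes. Variable regions are seed direct-repeat (DR0–DR5) sites, all their single-nucleotide variants and half-site ablations.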

Q: CGTCCAAGGTTAAGGTCAGTGAAAGAGACTCGAA was tested. Which PBM binding z-score did it give?
A: 2.5

Q: How did the PBM binding z-score turn out when ACTTACGGGTCTACGAGGTTATAGCACGCGTATA was run?
A: 2.83

Q: TCGAGTAGGTCACGGGGGCATTCAGGGATGAAGA was tested. Which PBM binding z-score did it give?
A: 5.82

Q: How did the PBM binding z-score turn out when CGCACTAGGTCATCCAGGACAGTGAATACATTGA was run?
A: 4.38

Q: How did the PBM binding z-score turn out when AGAATGAGGTTACCAAAGTTCAGGGAAACGCTTG was run?
A: 5.53

Q: Which PBM binding z-score does the source give for CCTACTGGGCCTAAGGTCATTGATTCCAATGCTC here?
A: 3.34

Q: How did the PBM binding z-score turn out when TAGCCTAGGTCATTCAGGGGCCACTATAGAAAGC was run?
A: 3.95

Q: Which PBM binding z-score does the source give for CCTACTGGACCAAGGTCATTGATCAGTCAAAGCA here?
A: 3.44

Q: Which PBM binding z-score does the source give for AGAATGAGGTCATTAAGATCAGGGAATTGCGGTC here?
A: 5.8

Q: Which PBM binding z-score does the source give for ATATGTAGGATAGCTGGGGTCATTCAGACTAGGC here?
A: 4.86

Q: Which PBM binding z-score does the source give for TATACAGGGTCAAAGGCCAAAGTACGAATGTCGA here?
A: 5.31

Q: With CGAACTAGGTCAAGGGACAGTGAAAGGCGACGTA as the sequence, how does the PBM binding z-score read?
A: 0.899

Q: How did the PBM binding z-score turn out when AGTCAAACTTCAGGACGAGGTAACGTAAAGCACG was run?
A: -0.131

Q: How did the PBM binding z-score turn out when CGAACGAGGTCATGAGTTGATAGCAAATGCCGAT was run?
A: 5.57

Q: For GGAACGAGGTCAAAGTTGATAGCATCTGTCGACG, which PBM binding z-score is on record?
A: 5.81

Q: For CCAACTGGGCCAAAAAGGTCATTGATGCCGATAA, which PBM binding z-score is on record?
A: 4.89

Q: CCTACTGGGCCAAAAAGTTCATTGATGCCGATAA was tested. Which PBM binding z-score did it give?
A: 3.68

Q: How did the PBM binding z-score turn out when TCTAGTCGGTCAAAGGTCACACACTCGAAATGCG was run?
A: 5.65

Q: With CACACTAGGTCACAGAGGTCAAAGTCCGTGCGTA as the sequence, how does the PBM binding z-score read?
A: 8.14

Q: For AAAACAGGGTCATCGTAGGCCAGAGTACGCACAG, which PBM binding z-score is on record?
A: 5.38

Q: How did the PBM binding z-score turn out when TGAATGAGGTTAAATATCAGGGAACGTGGCGTCG was run?
A: 1.54

Q: With GCTTACGGGTCCAAGGTTATAGCATGAATAGAAT as the sequence, how does the PBM binding z-score read?
A: 1.26

Q: Which PBM binding z-score does the source give for CGTCAAAGGTCAAGGTAACGTAACAGAAAGCAGC here?
A: 5.13

Q: With CCTTACGGGTTACTCCAGGTTATAGCATCGGAGT as the sequence, how does the PBM binding z-score read?
A: 1.39

Q: CGTCCAAGGTCGAAGGTCAGTGAAGAGATGACGG was tested. Which PBM binding z-score did it give?
A: 3.23

Q: How did the PBM binding z-score turn out when TAGCCTAGTTCATTCAGGGGCCAGTATAGAAAGC was run?
A: 2

Q: AGAATGGGGTTACCAAAGATCAGGGAAACGCTTG was tested. Which PBM binding z-score did it give?
A: 2.66

Q: ATTTGTAGGTTACATCCGGGTCATTCAGGCTATG was tested. Which PBM binding z-score did it give?
A: 4.68

Q: With TCTTGTAGGTCAATAGAGGTTAAGAAAGTGCGCT as the sequence, how does the PBM binding z-score read?
A: 4.85

Q: For TACCCTAGGTCATTGGGCCAGTATAGTACGCATC, which PBM binding z-score is on record?
A: 2.73

Q: For CCTTACGGGTCACTGACAGGTTATAGCGTTTGGA, which PBM binding z-score is on record?
A: 3.63

Q: For GATACAGGGTCGGCTAGAGGCCAGAGTATGGAAA, which PBM binding z-score is on record?
A: 0.547

Q: For AGTCAAAGTTCAGGACGACGTAACGTAAAGCACG, which PBM binding z-score is on record?
A: 2.18

Q: How did the PBM binding z-score turn out when TTGCCAAGGTGAAAGGTCGTTGATGCACGCCTTG was run?
A: 3.23

Q: How did the PBM binding z-score turn out when CAAACTAGGTCAAGGTCTAAGTCGGTTTGTGCCA was run?
A: 1.95

Q: How did the PBM binding z-score turn out when AACGAAAGGTCGAAGGTGAGTATACCCACCCGAA was run?
A: 2.9

Q: Which PBM binding z-score does the source give for CAAACTAGGTCACTAAAGGTCAAAGTCGAATGAC here?
A: 6.48

Q: TTACCAAGGTGAAAGGTCGTTGCTGCACGCCTTG was tested. Which PBM binding z-score did it give?
A: 3.19

Q: For CGAACTAGGTCATTGACAGGACAATGAATAGTAA, which PBM binding z-score is on record?
A: 2.62

Q: Which PBM binding z-score does the source give for TGTCAACGTTCAAAGGTAACGTAAGTATCCACAC here?
A: 0.617
